# Experimental data as given in PubChem BioAssay AID2685 (National Center for Advancing Translational Sciences (NCATS), 2010).
# In all, about 320,000 compounds went through this assay and about 2,100 (0.66%) were called active. Another 53% or so got no clear call; they are omitted. Calls follow the shape of the dose curve; as a rule, active = well fitted inhibition curve with a large enough effect in the signal ratio, with a control signal flat (not every such curve was filed as active); inconclusive = small, poorly fitted or top-dose-only effect, or effect the other way, or a change in a side signal; inactive = flat fitted curve, though single readings scatter; the % refers to the signal ratio. Many of the other results were omitted from the sample, so actives are more common in it than they were.
# Assay: qHTS Assay for Lipid Storage Modulators in Drosophila S3 Cells;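 as to cell number change: cells counted by Cell Tracker Red CMTPX staining in the red channel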; as to lipid storage change, negative = inhibition: % is scaled to controls: 0 for no effect and ±100 for the full control effect
# Conditions: BODIPY lipid droplet fluorescence, 18-24 h, cells fed with added oleic acid; cell number change: measured here: cell count max response; series mostly up to 46.1 µM; lipid storage change, negative = inhibition: at the top concentration
# How it was run: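 Laser-scanning cytometry quantifies lipid droplet accumulation (500–530 nm total intensity; droplet/cell object ratio) in oleic acid-fed (400 uM added) Drosophila S3 cells treated with a concentration series. 20 uM Triacsin C defined 100% inhibition.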
# Potency is read from the fitted curve at half-maximal effect.
Compound,"lipid storage change, negative = inhibition",cell number change [%],Potency,outcome
COc1ccc(C)cc1NC(=O)C1CCN(S(=O)(=O)c2cccc3nonc23)CC1,–,15.9,3.66 µM (active),–
CCCN(CCC)Cc1c(C(=O)N/N=C/C(C)=C\c2ccco2)nnn1-c1nonc1N,–,-11.1,11.6 µM (active),–
COc1ccc(NC(=O)CSc2nc3ccccc3nc2N2CCCC2)cc1,-20.6% (inactive),-11.5,–,–
Cc1ccc(CC(=O)N2CCN(c3ccc([N+](=O)[O-])cc3)CC2)cc1,–,10.2,7.31 µM (active),–
c1ccc(CCNc2nc3ccccc3n3nnnc23)cc1,–,-15.6,–,inactive
Cc1ccc(-n2nc3c(=O)n(C(C)C(=O)NCCCc4ccccc4)nc(C)c3c2C)cc1 (stereo unspecified),–,-8.4,–,inactive
O=C(CCOc1ccccc1)Nc1ccc(S(=O)(=O)N2CCCC2)cc1,-4.91% (inactive),-12,–,–
CCSc1nc(-c2ccccc2)nc(C(Cl)Cl)n1,–,-6.95,5.17 µM (active),–
Cc1ccsc1/C=N/N=C/c1sccc1C,–,-16.1,18.4 µM (active),–
O=C(CN1C(=O)NC2(CCc3ccccc32)C1=O)c1ccc(Br)cc1 (stereo unspecified),-18.9% (inactive),-20.3,–,–
COc1ccc(CN2CC(C(=O)NCC3CCCO3)CC2=O)cc1 (stereo unspecified),0.667% (inactive),14,–,–
CC(Oc1ccc(C(=O)c2ccccc2)cc1)C(=O)N1CCOCC1 (stereo unspecified),–,–,–,inactive
COc1cccc(C2NC(=O)NC(C)=C2C(=O)Nc2cc(OC)ccc2OC)c1 (stereo unspecified),–,10.2,–,inactive
CCN(CC)CCNC(=S)Nc1ccc(Cl)cc1,–,1.74,–,inactive
O=C(O)c1ccc(OCCn2ccnc2)cc1,-12.6% (inactive),11.3,–,–
Cn1c(SCC(=O)Nc2nccs2)nnc1-c1ccco1,8.24% (inactive),19.7,–,–
CC(C)(C)NC(=O)NC(=O)COC(=O)Cn1c(C(F)(F)F)nc2ccccc21,–,-8.07,5.17 µM (active),–
CCCCCNC(=O)c1cccnc1SCC(=O)Nc1ccccc1OC,6.16% (inactive),-0.809,–,–
CC(C)CN1CCN(Cc2cnc(N3CCOCC3)s2)CC1CCO (stereo unspecified),9.67% (inactive),24.7,–,–
O=C1NC(=O)N(Cc2ccccc2F)C1=O,2.47% (inactive),21.6,–,–
COc1cc2oc3ccccc3c(=O)c2cc1OC,-12.2% (inactive),-9.58,–,–
CC1=NOC(=O)/C1=C/c1ccc(N(C)C)cc1,-7.07% (inactive),-16.6,–,–

Compound,"lipid storage change, negative = inhibition",cell number change [%],Potency,outcome
CC(NC(=O)CN1CCN(c2ccc(Cl)cc2)CC1)c1ccccc1 (stereo unspecified),-3.9% (inactive),-1.82,–,–
COc1ccc(-c2csc3ncnc(N4CCN(S(=O)(=O)c5ccccc5C#N)CC4)c23)cc1,–,-21.2,7.31 µM (active),–
COCCCNC(=O)CCNS(=O)(=O)c1ccc(C)cc1,8.63% (inactive),9.83,–,–
Cc1ccc(C2=NOC(=O)/C2=C\C=C\c2ccccc2)cc1,–,-25.2,4.61 µM (active),–
CCc1ccc(/C=N\n2cnnc2)cc1,-2.9% (inactive),2.5,–,–
COc1ccccc1CNc1ncc(-c2ccc(F)cc2)n1C,-18.1% (inactive),-1.58,–,–
Cc1cc(C)n(CC(O)CN2C(=O)NC(C)(C)C2=O)n1 (stereo unspecified),8.19% (inactive),7.08,–,–
CC(=O)Nc1cccc(C(=O)NC2CCCc3c2cnn3-c2ccc(C(C)(C)C)cc2)c1 (stereo unspecified),-8.75% (inactive),-22.8,–,–
O=C(Nn1c(=O)[nH]c2ccsc2c1=O)c1ccccc1,-5.8% (inactive),-16.2,–,–
Cc1cc2c(NCc3ccccc3)ncnc2s1,–,-12.9,–,inactive
CC1(C)CCC(C)(C)NC(=S)N1,-0.404% (inactive),-5.67,–,–
CCCCCOC(=O)c1ccccc1C(=O)O,22.4% (inactive),16.1,–,–
COC(=O)CC(NC(=O)C1CC1)c1ccc2c(c1)OCO2 (stereo unspecified),4.85% (inactive),–,–,–
CCCc1c(O)c2ccccc2[nH]c1=O,17.1% (inactive),3.83,–,–
C=CCOc1cccc(C(=O)N2CCCC(CNS(=O)(=O)c3cccs3)C2)c1 (stereo unspecified),10.9% (inactive),11.7,–,–
Cc1ccc(NC(=O)CC2Oc3ccc(C)cc3NC2=O)c(C)c1 (stereo unspecified),-7.11% (inactive),7.72,–,–
COC(=O)c1cn(NC(=O)/C=C/c2ccc(OC)c(OC)c2)c(=O)c2ccccc12,-1.77% (inactive),-14.9,–,–
O=C(Oc1ccc(/C=N/O)cc1)c1ccccc1Cl,14.4% (inactive),-11.5,–,–
CN(C)S(=O)(=O)c1ccc(C(=O)NCCOc2ccccc2)cc1,–,-3.57,–,inactive
O=c1[nH]c(COc2ccc(Br)cc2Cl)nc2ccccc12,5.12% (inactive),-15,–,–
COC(=O)c1c(NC(=O)c2ccco2)sc2c1CCN(C(C)=O)C2,–,-25.8,7.31 µM (active),–
Cc1ccc(C(O)P(=O)(OC2CCCCC2)OC2CCCCC2)cc1 (stereo unspecified),–,22.2,–,inactive

Compound,"lipid storage change, negative = inhibition",cell number change [%],Potency,outcome
Cc1cc(C)c(Cn2c3ccccc3c3cnn(CC(=O)NCc4ccccn4)c(=O)c32)c(C)c1,–,17.6,14.6 µM (active),–
O=C1C(Cl)=C(Nc2ccc3cn[nH]c3c2)C(=O)c2ccccc21,–,-29.2,5.8 µM (active),–
COCCCNC(=O)/C=C1\Sc2ccccc2N(Cc2ccccc2F)C1=O,0.378% (inactive),12.6,–,–
COc1ccc(-n2c(=O)c(CCC(=O)N(C)Cc3ccccc3C)nc3ccccc32)cc1,-8.19% (inactive),24.8,–,–
CN(CCNC(=O)C1CCN(S(=O)(=O)c2cnc[nH]2)CC1)Cc1ccccc1,-0.914% (inactive),11.4,–,–
Cc1ccc(S(=O)(=O)N2CCN(C(=O)CN3CCCSc4ccccc43)CC2)cc1,14.9% (inactive),6.28,–,–
COc1ccc(N(C(=O)CNC(=O)c2cccs2)C(C(=O)NC2CCCC2)c2cccnc2)cc1 (stereo unspecified),-7.37% (inactive),3.7,–,–
COC(=O)c1ccc(NC(=S)N2CCCC2)cc1,–,-8.77,–,inactive
COC(=O)CN(c1cccc(OC)c1)S(C)(=O)=O,–,-6.69,16.4 µM (active),–
CCOc1ccccc1NC(=O)CSc1n[nH]c(N)n1,7.41% (inactive),13.9,–,–
CC[C@H](C)NC(=O)CCCCCn1c(=S)[nH]c2c([nH]c3ccc(OC)cc32)c1=O,-12.6% (inactive),-11.2,–,–
CCCNC(=O)c1oc2ccc3c(c2c1C)C(O)CC(C)(C)O3 (stereo unspecified),–,11.7,–,inactive
CCOCCCNC(=S)N(Cc1ccccc1)Cc1nc2ccccc2c(=O)[nH]1,–,5.59,0.92 µM (active),–
O=C1c2ccccc2C(=O)C1c1ccc(Cl)cc1,-1.63% (inactive),-2.4,–,–
Cc1ccc(NC(=O)CN2C(=O)NC(Cc3ccccc3)C2=O)cc1 (stereo unspecified),14.8% (inactive),2.72,–,–
CCCCNC(=O)CC1NCCNC1=O (stereo unspecified),-8.27% (inactive),-9.85,–,–
O=C(C1=C[C@@H](c2coc3ccccc3c2=O)C[C@@H](OCCCCO)O1)N1CCN(Cc2ccc3c(c2)OCO3)CC1,-7.19% (inactive),-4.69,–,–
O=C(COC(=O)c1ccc(S(=O)(=O)NCc2ccco2)cc1)NC1CCCCC1,6.47% (inactive),0.997,–,–
CCN(C(=O)CN1CCN(c2cccc(Cl)c2)CC1)c1c(N)n(Cc2ccccc2)c(=O)[nH]c1=O,8.94% (inactive),-10,–,–
COc1ccc(OCC(O)CN2CCCCCC2)cc1 (stereo unspecified),-0.764% (inactive),9.25,–,–
